Several values for one entry are separate records, joined by “and”; a condition that tells them apart may be missing. Identical values can stand only once. About 79,000 compounds went through this panel and 15% of them were active in at least one assay; those are over-represented in the sample as a whole. Activity calls are given as the source filed them. Rule as the data show it: active = growth inhibition above about 70%; inactive = the rest.
Experiment: NCI Yeast Anticancer Drug Screen. Data for the bub3 strain (AID 167)
Settings: S. cerevisiae bub3 mutant strain, stronger effect = higher value
Protocol: Growth inhibition of yeast strains with defined genetic alterations is measured as a screen for potential anti-cancer activity. Selected strains with alterations in DNA damage repair or cell cycle control were exposed to compounds and growth inhibition was measured relative to vehicle treated controls. The strain used in this assay is bub3

[1] = at 5.0 µM (retest, dose inferred, filed as 0.5)
[2] = at 50.0 µM (retest, dose inferred, filed as 5.0)

Row | SMILES | growth inhibition [1] | growth inhibition [2] | growth inhibition (at 50.0 µM)
1 | Cc1cc(I)nc2ccccc12 | -6% (inactive) | -13% (inactive) | 26.8% (inactive)
2 | CCN(CC)CC(O)CNc1ccc(NCC2CO2)c2c1C(=O)c1ccccc1C2=O (stereo unspecified) | 43% (inactive) | 59% (inactive) | -36% (inactive)
3 | O=C1C=CC(O)=CC1=P(c1ccccc1)(c1ccccc1)c1ccccc1 | -4% (inactive) | 2% (inactive) | 25.9% (inactive)
4 | CC(C)(C)c1ccc(O)c(-c2ccccc2)c1 | 2% (inactive) | 97% (active) | 99.2% (active)
5 | COC(=O)c1ccc(Cl)c(NN)c1 | 93% (active) | 99% (active) | –
6 | Oc1ccc(/C=C/c2ccc(Cl)cc2)cc1 | 10% (inactive) | 98% (active) | –
7 | CCOc1cc2c(cc1O)/C(=N\OC)C[C@@H]1[C@@H]2CC[C@]2(C)[C@@H](O)CC[C@@H]12 | 25% (inactive) | 71% (active) | 13.6% (inactive)
8 | CC1(C)CCC2(C(=O)O)C(O)CC3(C)C(=CCC4C5(C)CCC(OC6OCC(O)C(O)C6OC6OCC(O)C(O)C6OC6OCC(O)C(OC7OC(CO)C(O)C(O)C7O)C6O)C(C)(C)C5CCC43C)C2C1 (stereo unspecified) | 17% (inactive) | 100% (active) | 86.5% (active)
9 | [O-][n+]1cccc2cccc(O)c21 | 1% (inactive) | 20% (inactive) | –
10 | CC1(C=O)CCC23COC4(CCC5C6(C)CCC(OC7OCC(OC8OC(CO)C(O)C(OC9OC(CO)C(O)C(O)C9O)C8OC8OCC(O)C(O)C8O)C(O)C7OC7OC(CO)C(O)C(O)C7O)C(C)(C)C6CCC5(C)C4(C)CC2O)C3C1 (stereo unspecified) | 16% (inactive) | 97% (active) | 87.1% (active)
11 | N#Cc1ccc(Br)cc1[N+](=O)[O-] | 87% (active) | 100% (active) | –
12 | COC(=O)c1ccc(=O)c2nc3/c(=C/O)c(O)cc(=O)c3[nH]c12 | 99% (active) | 96% (active) | 89.5% (active)
13 | Nc1ccc(-c2ccc(N)c(S(=O)(=O)O)c2)cc1S(=O)(=O)O | 6% (inactive) | 15% (inactive) | 33.2% (inactive)
14 | COc1cc(NC(=O)C2=C(C)NC(C)=C(C(=O)Nc3cc(OC)c(Cl)cc3OC)C2c2cccc([N+](=O)[O-])c2)c(OC)cc1Cl | 27% (inactive) | 97% (active) | 95.5% (active)
15 | CN(C)N=Nc1ccc(C(=O)O)cc1 | – | – | 16.9% (inactive) and -21.1% (inactive)
16 | CC(=O)OCC1OC(n2c(N)c(C#N)c(C)c(C#N)c2=S)C(OC(C)=O)C(OC(C)=O)C1OC(C)=O (stereo unspecified) | – | – | 3.55% (inactive) and -1.5% (inactive)
17 | CCOC(=O)c1ccc(N=[N+]([O-])c2ccc(C(=O)OCC)cc2)cc1 | – | – | -40.5% (inactive) and -19.9% (inactive)
